Measured values as given in article PMC4336329 (PLoS ONE, 2015).
Out of some 310,000 compounds screened, about 14,000 (4.5%) showed an effect of 50% or more. The effect is printed as a negative number. The sample as a whole holds a higher share of strong results than the screen did.

Molecular target: human ether-à-go-go-related gene (hERG) potassium channel (human, UniProt Q12809)
Test: primary screen, population patch clamp on CHO cells stably expressing hERG; higher = less effect of the substance
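Note: peak tail current of the secondary pulse compared with the same well before compound.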

human ether-à-go-go-related gene (hERG) potassium channel, sequence (Q12809 whole entry, looked up): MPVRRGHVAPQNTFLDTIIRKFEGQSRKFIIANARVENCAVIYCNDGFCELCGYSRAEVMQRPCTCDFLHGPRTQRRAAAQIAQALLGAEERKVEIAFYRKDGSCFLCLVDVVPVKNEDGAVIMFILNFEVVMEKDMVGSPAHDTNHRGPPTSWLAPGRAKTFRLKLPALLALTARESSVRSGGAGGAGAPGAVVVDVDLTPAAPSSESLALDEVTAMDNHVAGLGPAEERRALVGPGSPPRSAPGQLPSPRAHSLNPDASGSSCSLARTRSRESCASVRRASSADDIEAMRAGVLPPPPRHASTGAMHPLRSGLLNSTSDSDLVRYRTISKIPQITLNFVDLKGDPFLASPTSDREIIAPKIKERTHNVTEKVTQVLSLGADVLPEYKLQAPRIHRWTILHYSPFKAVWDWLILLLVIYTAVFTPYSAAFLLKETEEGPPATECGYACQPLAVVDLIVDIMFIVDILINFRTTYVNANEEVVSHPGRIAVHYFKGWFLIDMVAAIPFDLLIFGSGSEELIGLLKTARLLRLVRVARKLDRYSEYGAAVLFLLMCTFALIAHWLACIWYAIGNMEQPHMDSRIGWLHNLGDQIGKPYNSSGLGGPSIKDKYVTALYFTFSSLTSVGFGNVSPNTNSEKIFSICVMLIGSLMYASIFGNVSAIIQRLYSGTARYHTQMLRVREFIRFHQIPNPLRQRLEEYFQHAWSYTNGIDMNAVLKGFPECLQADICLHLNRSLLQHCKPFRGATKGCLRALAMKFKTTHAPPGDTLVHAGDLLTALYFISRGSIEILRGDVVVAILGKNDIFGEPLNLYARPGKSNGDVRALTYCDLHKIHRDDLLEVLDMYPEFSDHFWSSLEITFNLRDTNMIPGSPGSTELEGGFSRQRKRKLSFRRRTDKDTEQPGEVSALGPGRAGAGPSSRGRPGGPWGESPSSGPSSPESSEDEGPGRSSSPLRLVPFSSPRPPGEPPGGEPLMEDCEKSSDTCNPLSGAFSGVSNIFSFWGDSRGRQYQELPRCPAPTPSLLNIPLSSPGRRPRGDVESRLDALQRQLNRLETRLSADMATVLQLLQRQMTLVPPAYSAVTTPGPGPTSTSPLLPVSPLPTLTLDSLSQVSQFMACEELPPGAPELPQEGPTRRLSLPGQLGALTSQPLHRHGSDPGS

| SMILES | hERG current change (%, negative = inhibition) at 10uM [%] |
| --- | --- |
| CCn1cc(C(=O)O)c(=O)c2cc(Br)ccc21 | -46.7 |
| O=[N+]([O-])c1cc(Cl)ccc1Nc1ccccc1 | 9.85 |
| Fc1cccc(CN2CCN3CCCC3C2C2CCCCC2)c1 (stereo not drawn) | -8.93 |
| CC1CCN(S(=O)(=O)c2cc([N+](=O)[O-])ccc2Cl)CC1 | -24 |
| O=C(CCN1CCOCC1)Nc1ccc(F)cc1 | -10.5 |
| CC(=O)Nc1ccc(S(=O)(=O)N2CCN(C(=O)C3COc4ccccc4O3)CC2)cc1 (stereo not drawn) | -7.33 |
| CCOP(=O)(c1ccccc1)c1nc(-c2ccccc2Cl)oc1N1CCCCC1 (stereo not drawn) | -11.4 |
| CC(=O)c1cccc(NC(=O)C(C)OC(=O)Cc2c[nH]c3ccccc23)c1 (stereo not drawn) | -2.32 |
| CCOc1ccccc1CN1CCC(n2nccc2NC(=O)CCc2ccccc2)CC1 | -38.6 |
| Cc1cccc(C)c1NC(=O)CSc1nnc(-c2ccoc2C)n1CCc1ccccc1 | -46.3 |
| CC(C)NCC(O)COc1c(F)cc(Br)cc1F.Cl (stereo not drawn) | -4.33 |
| Cc1ccccc1C(=O)NC(=S)Nc1ccc(S(=O)(=O)N2CCOCC2)cc1 | -40 |
| COC(=O)c1ccccc1NC(=S)NC(NC(=O)c1ccccc1[N+](=O)[O-])C(Cl)(Cl)Cl (stereo not drawn) | -1.4 |
| O=C1CCC(=O)N1c1ccc(-c2nc3ccccc3s2)cc1 | 16 |
| COc1ccc(S(=O)(=O)N2CCCN(CC(=O)Nc3ccc4c(c3)OCO4)CC2)cc1 | -61.5 |
| O=C(CCn1c(=O)oc2ccccc21)Nc1ccc(C(=O)O)cc1 | -45 |
| Cc1cccc(Nc2nnc(SCC(=O)Nc3cccc(S(=O)(=O)N4CCCCC4)c3)s2)c1 | 3.37 |
| Cc1ccc(C(C(=O)NC2CCCCC2)N(C(=O)c2csnn2)C2CC2)cc1 (stereo not drawn) | -9.75 |
| Cn1c2ccccc2c(=O)c2ccc(C#CC3(O)CCCCC3)cc21 | 1.63 |
| O=C(N/N=C\c1ccc2c(c1)OCO2)c1ccc(Cn2cc(Br)c([N+](=O)[O-])n2)o1 | -8.65 |
| Cn1c(N2CCCC2)nc2c1c(=O)n(Cc1ccc(F)cc1)c(=O)n2C | 0.592 |
| CC(C)CCn1c(=O)c2ccccc2n2c(CN3C(=O)NC4(CCC(C)CC4)C3=O)nnc12 (stereo not drawn) | -72.1 |
| COC(=O)c1ccc(NC(=O)CSc2nnc(C)n2-c2ccccc2)cc1 | -2.35 |

| SMILES | hERG current change (%, negative = inhibition) at 10uM [%] |
| --- | --- |
| OC(c1ccc(F)cc1)(c1ccc(F)cc1)[C@@H]1CCCN1 | 7.57 |
| OCCOCCNc1ncnc2c1c(-c1ccccc1)cn2-c1ccccc1 | -50.6 |
| COc1cc2cc(C(=O)NCCc3ccccc3)[nH]c2cc1OC | 19.2 |
| Cc1ccc(C(=O)NCc2ccco2)cc1S(=O)(=O)N1CCCCC1 | -18.6 |
| Cc1ccc(-n2c3c(c(O)c(-c4ccccc4)c2=O)C(=O)CC(C)(C)C3)cc1 | -55.2 |
| CCOc1ccc2nc(NC(=O)c3cnccn3)sc2c1 | 2.76 |
| CSCCC(NC(=O)c1ccc([N+](=O)[O-])cc1Cl)C(=O)OCC(=O)NCCCc1ccccc1 (stereo not drawn) | -57.8 |
| COC(=O)c1sc(-c2ccc(Cl)cc2)cc1N | -37.1 |
| Cc1cccc(NS(=O)(=O)c2ccc3c(c2)NC(=O)CO3)c1C | 3.88 |
| C=CCNC(=O)C(C)N1c2cccc3cccc(c23)S1(=O)=O (stereo not drawn) | 9.53 |
| COc1ccc(N/N=C(\C#N)C(=N)N2CCOCC2)cc1 | 11.4 |
| O=C(CN1CCOCC1)Nc1ccc2c(c1)OCO2 | 17.3 |
| Cc1cc(S(=O)(=O)Nc2ccc(C(=O)NCC3(N4CCCCC4)CCCCC3)cc2)ccc1F | -66.4 |
| CSc1cccc(NC(=S)N(CCCN2CCCC2)Cc2cccn2Cc2ccc(Cl)cc2)c1 | -28.1 |
| Cc1ccc(-n2nc(C)c3c(C)c(CCC(=O)NCCCOC(C)C)c(C)nc32)cc1 | -53.1 |
| Cl.O=[N+]([O-])c1ccccc1OCCCN1CCc2ccccc2C1 | -49.7 |
| CC(=O)Nc1ccc(S(=O)(=O)N2CCC(c3nc4ccccc4[nH]3)CC2)cc1 | -18.4 |
| COc1cc(N(C)C)c([N+](=O)[O-])cc1C(=O)N1CCN(Cc2ccccc2)CC1 | 9.99 |
| CCCNC(=O)CCc1c(C)nc2c(c(C)nn2-c2ccc(C)cc2)c1C | -0.266 |
| CCCCCCC1NC(C(=O)O)CS1 (stereo not drawn) | -0.451 |
| COC(=O)CSc1nc(C)cc(N2CCOCC2)n1 | 7.89 |
| Cc1ccc(CS(=O)(=O)Cc2ccc(C(=O)NCCCN3CC(C)CC(C)C3)o2)cc1 (stereo not drawn) | -60.2 |
